# From PubChem
# Tau FP inhib – qHTS for Inhibitors of Tau Fibril Formation, Fluorescence Polarization; K18 P301L tau heparin fibrillization, Alexa594 FP, 6 h; Potency, µM (titrated, usually from 57.7 µM), hits mostly inhibitors; 0.39% of 280,000 active; AID 1468, 2008; also: nearly all actives have a fitted effect of over 55% in size
#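 Heparin (20 uM) drove fibril formation of recombinant tau K18 P301L, 15 uM unlabeled with 0.24 uM Alexa 594 label, for 6 hr at 37 C in 100 mM sodium acetate pH 7. Fluorescence polarization (555/632 nm) read 1 hr after 30 uM ThT.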
# TexasRed fluor – Total Fluorescence Counterscreen for Inhibitors of the Interaction of Thyroid Hormone Receptor and Steroid Receptor Coregulator 2; AID 1479, 2009; 0.29% of 280,000 active; TRb/SRC2 Texas Red total fluorescence interference; Potency, µM (series often up to 106 µM); active = well fitted curve in either direction with a large enough effect; inconclusive = small, poorly fitted or top-dose-only effect
#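 Flags fluorescent or light-absorbing compounds by total fluorescence, S + 2P, at 555 nm excitation and 632 nm emission. Mixture: 20 nM Texas Red SRC2 peptide, 0.6 uM human TRb LBD, 1 uM T3, 5% DMSO; compound exposure 5 h at ambient temperature.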
# Tau fibril ThT – qHTS for Inhibitors of Tau Fibril Formation, Thioflavin T Binding. Microtubule-associated protein tau (Homo sapiens), P10636. recombinant tau K18 P301L, heparin-induced fibrillization, ThT fluorescence. Potency, µM (highest dose often 57.4 µM), most hits filed as inhibitors. 2.1% of 270,000 active; also: nearly all actives have a fitted effect of over 55% in size
#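 Aggregation was driven by heparin (20 uM final) acting on recombinant tau […] bearing P301L in 100 mM sodium acetate pH 7; fibrils were detected with Thioflavin T.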
# Tau fluor counter – Counterscreen qHTS for Inhibitors of Tau Fibril Formation, Fluorescence Polarization; tau K18 P301L Alexa594 fluorescence, heparin fibrillization; Potency, µM (top dose mostly 57.7 µM); 0.93% of 280,000 active; AID 1463, 2008; also: nearly all actives have a fitted effect of over 55% in size
#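 Human tau K18 P301L (15 uM unlabeled, 0.24 uM Alexa 594-labeled) in 100 mM sodium acetate pH 7 with 20 uM heparin, 6 hr at 37 C. ThT 30 uM added, 1 hr ambient; Alexa 594 FP and total fluorescence read at 555/632 nm.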
# TRb-SRC2 inh – qHTS for Inhibitors of the Interaction of Thyroid Hormone Receptor and Steroid Receptor Coregulator 2 | Thyroid hormone receptor beta (Homo sapiens), P10828 | TRbeta-SRC2 peptide binding, fluorescence polarization; receptor liganded with 1 µM T3 | Potency, µM (top dose mostly 106 µM), hits mostly inhibitors | 0.065% of 280,000 active | AID 1469, 2008; also: nearly all actives have a fitted effect of over 50% in size
# Target sequence (P10828 whole entry, looked up): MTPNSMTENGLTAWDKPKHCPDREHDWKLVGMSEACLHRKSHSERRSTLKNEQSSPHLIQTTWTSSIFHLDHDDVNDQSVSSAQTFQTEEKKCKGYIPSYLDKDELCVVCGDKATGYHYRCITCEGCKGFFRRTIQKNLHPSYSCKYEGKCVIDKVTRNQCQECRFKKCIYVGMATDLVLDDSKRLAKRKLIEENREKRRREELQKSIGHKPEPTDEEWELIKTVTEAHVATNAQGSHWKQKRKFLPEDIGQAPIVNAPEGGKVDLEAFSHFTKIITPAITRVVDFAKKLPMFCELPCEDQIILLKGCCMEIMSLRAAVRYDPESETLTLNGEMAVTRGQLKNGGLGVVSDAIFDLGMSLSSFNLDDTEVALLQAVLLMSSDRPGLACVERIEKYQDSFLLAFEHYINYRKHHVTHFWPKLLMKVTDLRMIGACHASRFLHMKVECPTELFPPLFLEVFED
#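 Fluorescence polarization of 20 nM Texas Red SRC2 peptide with 0.6 uM human TRb ligand-binding domain, in Tris buffer with 1uM T3 and 5% DMSO. Incubated 5 hr ambient; normalized to unbound and bound controls.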
# A number is an active result; n = inactive; u = inconclusive; x = no result given; [ ] = dose if it differs, or a comment. Compounds with a hit are over-represented: about 3% of the library has one in this group of screens. Unless noted, calls follow the shape of the dose curve; as a rule, active = well fitted curve in the direction sought with a large enough effect; inconclusive = small, poorly fitted or top-dose-only effect, or another doubt; inactive = no such curve, though single readings can be large; an effect the other way counts as inactive or inconclusive.
SMILES,Tau FP inhib,TexasRed fluor,Tau fibril ThT,Tau fluor counter,TRb-SRC2 inh
COc1ccc(NC(=S)Nc2ccc(OCc3ccccc3)cc2)cc1OC,n,n,u,25µM[quencher],n
COc1ccc(CNc2oc(/C=C/c3cc(OC)c(OC)c(OC)c3)nc2C#N)cc1,u,n,n,u,n
Cc1ccc(S(=O)(=O)Nc2ccc(N3CCOCC3)nc2)cc1,n,n,n,n,n
Cc1nn2c(NCc3ccccn3)cc(C(C)C)nc2c1-c1ccccc1,n,n,u,u,n
CCOC(=O)CNC(=O)O[C@@H]1C(=O)c2cc(Br)ccc2O[C@H]1c1ccc2c(c1)OCO2,n,n,n,n,n
COc1cc(NC(=O)C(Cc2ccccc2)NS(=O)(=O)c2cccs2)cc(OC)c1 (stereo unspecified),u,u,n,n,n
O=[N+]([O-])c1ccc(/C([O-])=C(/C(=S)NCc2ccco2)[n+]2ccccc2)cc1,u,u,25µM,n,n
COc1ccc(OC)c(NC(=O)COC(=O)Cc2ccc(-c3ccccc3)cc2)c1,n,n,n,n,n
COc1c(Cl)cc(Cl)cc1/C=C(\C#N)c1nc2ccccc2[nH]1,n,n,n,n,n
Cc1oc(C)c2c(=O)ccc3c(c12)OC(N)=C(C#N)C3c1ccccc1Cl (stereo unspecified),u,n,20µM,u,n
CCOc1ccccc1C1N=C(N)Nc2nc3ccccc3n21 (stereo unspecified),n,n,n,n,n
CCCCn1c(O)c(/C=C2\C=NN=C2c2ccccc2)sc1=S,11µM,n,n,u,n
COc1cc(/C=C2/S/C(=N/S(=O)(=O)c3ccccc3)NC2=O)c([N+](=O)[O-])cc1OC,u,n,16µM,u,n
O=C(O)c1cccc(-n2cnc3cccnc32)c1,n,n,n,n,n
CC1=C(C(=O)N2CCOCC2)C(c2cc(C)cs2)NC(=O)N1 (stereo unspecified),n,28µM[fluorescent],n,n,20µM
C/C(=N\Nc1nc2c(s1)CCCC2)c1ccc(Cl)cc1,n,n,14µM,25µM[quencher],n
N/C(=N\OC(=O)c1ccc(Cl)c([N+](=O)[O-])c1)c1ccccn1,n,n,8.91µM,u,n
CC(=O)Nc1cccc(Nc2nc(-c3ccccc3)nc3ccccc23)c1,u,n,n,u,n
C[Si]1(C)O[Si](C)(C)O[Si](C)(C)O[Si](C)(C)O[Si](C)(C)O1,x,n,x,x,n
C/C(=N\OCc1nc2ccccc2c(=O)n1/N=C/c1cc(C)cc([N+](=O)[O-])c1O)c1ccccc1,n,n,4µM,u,n
C/C(=C\C(=O)c1ccc(F)cc1)Nc1ccc(N2CCOCC2)cc1,n,n,3.55µM,n,n
Cc1ccccc1-c1nc(NCc2cccnc2)c2ccccc2n1,u,n,n,n,n
CCOC(=O)c1cnc2ccccc2c1Nc1ccc(C(=O)O)cc1,n,n,n,n,n
Nc1ccc(N)c(C(=O)O)c1,u,u,14µM,u,n
COc1ccc(Nc2nc(C)c(-c3ccccc3)s2)cc1,n,n,5.6µM,8.9µM[quencher],n
N#Cc1c(/N=C/c2cccs2)sc2c1CCC2,n,n,2.8µM,n,n
COCCN=c1scc(-c2ccc3c(c2)NC(=O)CO3)n1/N=C(\C)c1ccc(O)cc1,u,n,14µM,14µM[quencher],n
COC(=O)C/C=C/C(C)C(OCc1cccc(-c2ccccc2)c1)C1CCCCC1 (stereo unspecified),n[11.6 µM],u,n[11.5 µM],n[11.6 µM],n[11.2 µM]
N#Cc1cc2c(OCC(O)CN3CCN(C(c4ccccc4)c4ccccc4)CC3)cccc2[nH]1 (stereo unspecified),28µM,n,n,u,n
